From the supplement of paper PMC12636033
± gives the standard deviation of the averaged measurements. Over roughly 33,000 sequences, “E-score (rank enrichment, -0.5 to 0.5)” has its median near -0.0043; the highest 2% begin near 0.24. The sample holds the highest values, similar sequences and a random draw of the others, so the mix is not that of the screen.

Tested on: 2Sp-muMax20 (muMax20 with two 2,6-bis(methyl)pyridine Cys staples)
Assay: PBM 8-mer E-score (E-score (rank enrichment, -0.5 to 0.5)); higher = stronger preferential binding
Experimental: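 Protein binding microarray (universal PBM chip covering all 10-mers in fixed probe flanks) with chemically synthesized human Max(13-93) bHLH-LZ analogs (not full-length Max) bearing noncanonical residues (hArg, Tha, Aib, Nle at 65) and aromatic Cys staples. Read-out per 8-mer (and its reverse complement): E-score (rank-based enrichment, -0.5 to 0.5) and Z-score of median probe intensity.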

Sequence	PBM 8-mer E-score
AATGATAA	0.0232 ± 0.082
TAGACCCA	0.282 ± 0.061
ACGCATAT	0.333 ± 0.011
GACATCTC	-0.202 ± 0.052
CCGTGGGC	-0.2115 ± 0.0018
TAGGTCCA	-0.13 ± 0.058
AACAGATA	-0.0996 ± 0.022
GGCACTGA	-0.138 ± 0.064
ACGTCAGT	-0.191 ± 0.0086
TATATATA	0.315 ± 0.019
GTAACATA	0.177 ± 0.016
ATACCATC	0.237 ± 0.021
ATTATGTG	0.19 ± 0.015
CACTATAC	0.25 ± 0.013
ACAAGTCG	0.0191 ± 0.009
CATGTATA	0.165 ± 0.0069
AATTAATC	0.207 ± 0.009
AGGGTATA	0.24 ± 0.0057
ATGGGGTG	0.175 ± 0.018
AGCCCAAC	0.0919 ± 0.041
AAAATGGG	-0.206 ± 0.0038
ATAATTCG	0.221 ± 0.06
AATGTTAC	0.0165 ± 0.1
ATTACTGA	0.103 ± 0.074
ATGATATG	0.199 ± 0.075

Sequence	PBM 8-mer E-score
CAAATGAC	-0.036 ± 0.036
CTGTCTAC	-0.085 ± 0.0076
TATAAATA	0.203 ± 0.1
ATGGATGA	0.053 ± 0.022
GGAGGGGA	0.244 ± 0.028
CAAATGTG	0.0759 ± 0.025
AATGCGCA	0.229 ± 0.021
AACGTCCA	-0.012 ± 0.044
TGACCTAA	0.00115 ± 0.0031
CTATATAA	0.157 ± 0.081
ATATAACA	0.184 ± 0.057
CTAATCAG	-0.0147 ± 0.026
AGGATTTG	-0.0789 ± 0.0065
AAAATTCC	0.0483 ± 0.056
GAAGGAGA	0.246 ± 0.023
ATTTGAAG	0.0351 ± 0.054
CCGAAGCC	-0.258 ± 0.035
ATAAGGTA	0.164 ± 0.031
GTATGATA	0.342 ± 0.008
TACGTGCA	0.105 ± 0.013
ACCCCAGT	0.303 ± 0.048
AATATTCT	0.231 ± 0.057
GTGGGCCA	-0.0973 ± 0.051
ACACCGAA	-0.0827 ± 0.029
CGTTATGC	0.177 ± 0.027

Sequence	PBM 8-mer E-score
GATCAGTA	0.141 ± 0.0015
GTCATATA	0.207 ± 0.099
ATGTAATC	0.236 ± 0.023
AAGAATCA	0.116 ± 0.04
CATTCCTA	0.0858 ± 0.042
ACGCGAAT	0.0678 ± 0.068
ATCTAGTA	0.0613 ± 0.095
AAGATCTT	0.322 ± 0.058
ACGCGTGA	0.25 ± 0.0042
CTTTCCCA	-0.0651 ± 0.061
ACATATCA	0.299 ± 0.0056
GACGTGGA	0.055 ± 0.0074
GCGTGGTA	0.237 ± 0.045
TTCCCCAA	0.173 ± 0.06
AGATATGG	0.168 ± 0.027
CAACCCCC	-0.196 ± 0.022
ACTGTGCC	0.0364 ± 0.042
CCACGTAG	-0.11 ± 0.053
GATGTTTA	0.0541 ± 0.02
AATCTAAA	0.0534 ± 0.04
CTAGAATA	0.108 ± 0.076
ATGGGCAG	0.0154 ± 0.02
ATTAATTG	0.157 ± 0.057
CTTACCAC	0.0166 ± 0.11
TGACCCCA	0.108 ± 0.02

Sequence	PBM 8-mer E-score
CTTTAATA	0.207 ± 0.016
ATGGGATA	0.179 ± 0.02
AACACATG	0.224 ± 0.05
ATTTTGCA	0.143 ± 0.086
CTAACCAC	-0.0501 ± 0.043
GTGTAATA	0.162 ± 0.042
ATAAAACA	0.244 ± 0.067
AGCAACAG	-0.0291 ± 0.074
CGGTTCCC	-0.179 ± 0.095
AAAGTACC	0.17 ± 0.02
GCATGCAC	0.216 ± 0.023
CCTCGCGC	-0.0606 ± 0.077
ATTAGAAT	0.248 ± 0.033
GATGCTGA	-0.077 ± 0.021
ATATAAAG	0.21 ± 0.017
ATCAATCG	0.16 ± 0.038
TTAACTAA	0.248 ± 0.0099
AATATATG	0.303 ± 0.0091
TCCAGTAA	0.071 ± 0.076
AATGATAG	0.176 ± 0.039
AAAATCAC	0.28 ± 0.0095
ACCACATG	0.318 ± 0.0037
ACGTGATA	0.222 ± 0.02
AACGCGCT	-0.0289 ± 0.021
AATATAAT	0.22 ± 0.015

Sequence	PBM 8-mer E-score
AATATGGA	0.104 ± 0.011
CATTTATA	0.141 ± 0.023
AGGAGGGA	0.000855 ± 0.036
TATCAACA	0.139 ± 0.05
ACATCACT	0.176 ± 0.046
ATCCAGTC	-0.0864 ± 0.015
AACTATTC	-0.0563 ± 0.067
GCATGCAA	0.244 ± 0.014
ATATTAAG	0.16 ± 0.025
ACACGTAT	0.178 ± 0.052
AATTTGGA	0.0583 ± 0.086
ACGTGGTA	0.146 ± 0.11
TCCCTCCA	-0.114 ± 0.086
CGACACTC	-0.159 ± 0.094
ATACAAAT	0.216 ± 0.0091
TCATAGCA	0.159 ± 0.02
ATTAATCC	0.0916 ± 0.0058
GTTACCGA	-0.284 ± 0.013
ATCCCAAA	0.0771 ± 0.056
GATGATTA	0.103 ± 0.0017
TAATGACA	0.25862 ± 7.8e-05
TATATAGA	0.166 ± 0.025
AACAATTC	0.166 ± 0.067
AATGCTGA	0.11 ± 0.11
CGACTGCG	-0.11 ± 0.012

Sequence	PBM 8-mer E-score
GACATATA	0.12 ± 0.0021
CTGCATGC	0.0733 ± 0.071
AATAATAC	-0.0356 ± 0.042
ACACCCCA	0.208 ± 0.015
AGATTATG	-0.00069 ± 0.061
CCCCCGAA	-0.24 ± 0.13
ATTAATTC	0.229 ± 0.026
ACGACGCT	-0.0201 ± 0.033
AGGTAGAG	-0.122 ± 0.024
ATAAAGCA	0.241 ± 0.014
CATAATTC	-0.0185 ± 0.041
ACACGTAC	-0.0036 ± 0.092
TGTTCCAA	-0.0197 ± 0.029
ATAATTTA	0.284 ± 0.12
CAATAGTC	-0.0201 ± 0.017
ATCCTCTA	-0.0199 ± 0.026
CCCGTGCG	-0.119 ± 0.06
CCCGTGTC	-0.204 ± 0.024
AAATCCCT	-0.0147 ± 0.019
ATATTGAA	0.0994 ± 0.059
ATTAATGG	0.0949 ± 0.013
AGACGTGC	-0.145 ± 0.021
AGCACATA	0.0303 ± 0.1
ATACGCAA	0.308 ± 0.062
GGTGGGTA	0.249 ± 0.035

Sequence	PBM 8-mer E-score
CGAGCGAA	0.0234 ± 0.064
CTACCCCA	0.283 ± 0.011
GTGTGAAA	0.11 ± 0.0048
AAGATCTG	0.0472 ± 0.038
ATGCGCAA	0.184 ± 0.017
ATGCATGG	0.13 ± 0.055
CTATTCAA	0.266 ± 0.08
CCGTTACC	-0.0555 ± 0.027
AGACAGGG	-0.0986 ± 0.041
CAGTGCGG	-0.189 ± 0.025
GCACCCCA	0.128 ± 0.071
TATGCCGA	-0.0358 ± 0.062
ATTACTAG	-0.00656 ± 0.053
CTCCCCAC	0.278 ± 0.015
ATGCGTAA	0.238 ± 0.025
ATACTAGC	0.117 ± 0.075
GTACCCGA	-0.187 ± 0.12
ACTCCGGA	0.0232 ± 0.032
CAGCAACG	-0.129 ± 0.075
CCACGTAC	0.0687 ± 0.048
CACGTGAG	0.255 ± 0.005
GCCCACCA	0.078 ± 0.038
CACATATG	0.112 ± 0.013
